Test results published in PubChem BioAssay (NCI).
About 83,000 compounds went through this panel and 20% of them were active in at least one assay; those are over-represented in the sample as a whole.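 Treatment: one concentration, 48 hours, 96-well format. Scoring: percent growth, with anything below 10 considered active.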 Active and inactive are the calls of the source.

Columns and labels:
Assay in all cases: NCI-60 one-dose screen, 48 h (100 = growth as untreated, 0 = no growth, -100 = all killed)
HCT-15 colon = conditions: 10 µM unless noted
HT29 colon = conditions: 10 µM unless noted
SNB-19 CNS = conditions: 10 µM unless noted
U251 CNS = conditions: 10 µM unless noted
PC-3 prostate = conditions: 10 µM unless noted
SK-MEL-5 melanoma = conditions: 10 µM unless noted
UACC-62 melanoma = conditions: 10 µM unless noted
LOX IMVI melanoma = conditions: 10 µM unless noted
SK-MEL-28 melanoma = conditions: 10 µM unless noted
SK-MEL-2 melanoma = conditions: 10 µM unless noted
EKVX NSCLC = conditions: 10 µM unless noted
SN12C renal = conditions: 10 µM unless noted
UO-31 renal = conditions: 10 µM unless noted
TK-10 renal = conditions: 10 µM unless noted
ACHN renal = conditions: 10 µM unless noted
CAKI-1 renal = conditions: 10 µM
A498 renal = conditions: 10 µM unless noted
CCRF-CEM leukemia = conditions: 10 µM unless noted
MOLT-4 leukemia = conditions: 10 µM unless noted
SNB-75 CNS = conditions: 10 µM unless noted

Measured: growth

O=C1[C@H]2Cc3c([nH]c4ccccc34)[C@@H](c3ccc(Cl)cc3)N2C(=O)CN1C1CCN(Cc2c(Cl)cccc2Cl)CC1
active: LOX IMVI melanoma -89% | UO-31 renal 2.51% | ACHN renal -33.8%
inactive: HCT-15 colon 54.5% | HT29 colon 81.8% | SNB-19 CNS 94.2% | U251 CNS 91.2% | PC-3 prostate 70.8% | SK-MEL-5 melanoma 90.1% | UACC-62 melanoma 81.8% | SK-MEL-28 melanoma 103% | SK-MEL-2 melanoma 102% | EKVX NSCLC 78.6% | SN12C renal 81.3% | TK-10 renal 107% | CAKI-1 renal 54.6% | A498 renal 111% | CCRF-CEM leukemia 65.8% | MOLT-4 leukemia 97.3%

COc1cc(/C=N/n2cnc3oc(-c4ccccc4)cc3c2=N)cc(CN2CCCCC2)c1O
inactive: A498 renal 15%
active: HCT-15 colon -79.8% | HT29 colon -14.1% | SNB-19 CNS -41.3% | U251 CNS -66.5% | PC-3 prostate -31% | SK-MEL-5 melanoma -89.7% | UACC-62 melanoma -74.8% | LOX IMVI melanoma -86.6% | SK-MEL-28 melanoma -85.8% | SK-MEL-2 melanoma -38.5% | EKVX NSCLC -22.7% | SN12C renal -78.8% | UO-31 renal -91.6% | TK-10 renal -82.5% | ACHN renal -97.7% | CAKI-1 renal -94.2% | CCRF-CEM leukemia -6.9% | MOLT-4 leukemia 2%

COc1cc(/C=N/n2cnc3oc(-c4ccccc4)cc3c2=N)cc(CN2CCCC2)c1O
inactive: SNB-19 CNS 21.8% | SK-MEL-5 melanoma 91.5% | UACC-62 melanoma 96.7% | SK-MEL-28 melanoma 91.6% | SK-MEL-2 melanoma 113% | EKVX NSCLC 97% | TK-10 renal 114% | ACHN renal 75.9% | CAKI-1 renal 62.7% | A498 renal 85.7%
active: HCT-15 colon -85.2% | HT29 colon -48.2% | U251 CNS -45.7% | PC-3 prostate -68.6% | LOX IMVI melanoma -88.5% | SN12C renal -78.8% | UO-31 renal 9.45% | CCRF-CEM leukemia -2.49% | MOLT-4 leukemia 6.5%

CCCCCCCCNC(=O)c1ccc(Cn2c(CCCC)nc3c(N)nc4ccccc4c32)cc1
inactive: SNB-19 CNS 14.9% | PC-3 prostate 41.5% | UACC-62 melanoma 23.4% | SK-MEL-2 melanoma 95.4% | EKVX NSCLC 62.8% | UO-31 renal 11.8% | TK-10 renal 78.8% | ACHN renal 26.6% | A498 renal 68%
active: HCT-15 colon -55.8% | HT29 colon -23% | U251 CNS -59% | SK-MEL-5 melanoma -96.8% | LOX IMVI melanoma -86.3% | SK-MEL-28 melanoma -94% | SN12C renal -77.3% | CAKI-1 renal -1.97% | CCRF-CEM leukemia -1.62% | MOLT-4 leukemia -7.07%

O=C(Nc1cc(F)cc2cccnc12)c1cnc(N2CCOCC2)cn1
inactive: HCT-15 colon 32.4% | HT29 colon 30.1% | SNB-19 CNS 88.6% | U251 CNS 94.6% | PC-3 prostate 62.9% | SK-MEL-5 melanoma 83.5% | UACC-62 melanoma 84.9% | LOX IMVI melanoma 19.4% | SK-MEL-28 melanoma 77.4% | SK-MEL-2 melanoma 96% | EKVX NSCLC 63.6% | SN12C renal 83.5% | UO-31 renal 46.1% | TK-10 renal 61.6% | ACHN renal 34.8% | CAKI-1 renal 64.9% | A498 renal 86.6% | CCRF-CEM leukemia 28.6% | MOLT-4 leukemia 29.7%

O=C(CSc1ccc(-c2nc3ccccc3[nH]2)cn1)N1CCN(c2ccccc2F)CC1
active: SK-MEL-5 melanoma -32.7%
inactive: HCT-15 colon 72.4% | HT29 colon 94.1% | SNB-19 CNS 89.8% | U251 CNS 90.5% | PC-3 prostate 57.7% | UACC-62 melanoma 52.4% | LOX IMVI melanoma 85.3% | SK-MEL-28 melanoma 87.8% | SK-MEL-2 melanoma 88.4% | EKVX NSCLC 53.6% | SN12C renal 90.4% | UO-31 renal 70.9% | TK-10 renal 86.5% | ACHN renal 93.2% | CAKI-1 renal 49.1% | A498 renal 77% | CCRF-CEM leukemia 28.2% | MOLT-4 leukemia 14.6%

Oc1ccc(CSc2nnc(-c3ccc(Oc4ccccc4)cc3)n2-c2ccccc2)c2cccnc12
inactive: HCT-15 colon 10.8% | HT29 colon 44.8% | SNB-19 CNS 13.8% | U251 CNS 11.9% | PC-3 prostate 17.3% | SK-MEL-28 melanoma 14.6% | SK-MEL-2 melanoma 37.6% | EKVX NSCLC 14.8% | SN12C renal 19.1% | TK-10 renal 23.6% | CAKI-1 renal 13.1% | A498 renal 35.2% | CCRF-CEM leukemia 10.3% | MOLT-4 leukemia 18.7%
active: SK-MEL-5 melanoma -24.1% | UACC-62 melanoma -25.4% | LOX IMVI melanoma 4.48% | UO-31 renal -5.33% | ACHN renal 6.83%

O=C(/C=C1\C=CN(CCCCCCF)c2ccccc21)n1ccc2ccccc21
inactive: HCT-15 colon 101% | HT29 colon 98.3% | SNB-19 CNS 97.1% | U251 CNS 98.9% | PC-3 prostate 84.7% | SK-MEL-5 melanoma 94.4% | UACC-62 melanoma 76% | LOX IMVI melanoma 101% | SK-MEL-28 melanoma 106% | SK-MEL-2 melanoma 111% | EKVX NSCLC 79% | SN12C renal 90.5% | UO-31 renal 71.5% | TK-10 renal 115% | ACHN renal 97.4% | CAKI-1 renal 86.5% | A498 renal 96.3% | CCRF-CEM leukemia 96.1% | MOLT-4 leukemia 106%

C/C(=C(/C)C1CC1CCN(C(=O)c1ccccn1)S(=O)(=O)c1ccc(C)cc1)C1CCCCC1 (configuration not stated)
inactive: HCT-15 colon 91.8% | HT29 colon 98.3% | SNB-19 CNS 98.4% | U251 CNS 103% | PC-3 prostate 93.4% | SK-MEL-5 melanoma 78.6% | UACC-62 melanoma 63.6% | LOX IMVI melanoma 97.8% | SK-MEL-28 melanoma 97.3% | SK-MEL-2 melanoma 101% | EKVX NSCLC 77.6% | SN12C renal 98.2% | UO-31 renal 86.4% | TK-10 renal 105% | ACHN renal 99.3% | CAKI-1 renal 78.9% | A498 renal 94.6% | CCRF-CEM leukemia 92.5% | MOLT-4 leukemia 88.2%

CCNC(=NCCCN(C)C)N/C(N)=N/c1nc2ccccc2s1
inactive: HCT-15 colon 77.4% | HT29 colon 69.9% | SNB-19 CNS 90.1% | U251 CNS 79.3% | PC-3 prostate 80.3% | SK-MEL-5 melanoma 93.4% | UACC-62 melanoma 97.6% | LOX IMVI melanoma 73.5% | SK-MEL-28 melanoma 93.1% | SK-MEL-2 melanoma 92.9% | EKVX NSCLC 90.9% | SN12C renal 82% | UO-31 renal 64.3% | TK-10 renal 100% | ACHN renal 95.3% | CAKI-1 renal 65.1% | A498 renal 111% | CCRF-CEM leukemia 82.3% | MOLT-4 leukemia 94.8%

O=C1[C@@H]2Cc3c([nH]c4ccccc34)[C@H](c3c(Cl)cccc3Cl)N2C(=O)CN1C1CCN(Cc2c(F)cccc2F)CC1
inactive: HCT-15 colon 52.2% | HT29 colon 63.9% | SNB-19 CNS 81.7% | U251 CNS 73.5% | PC-3 prostate 69.9% | SK-MEL-5 melanoma 53.4% | UACC-62 melanoma 76.8% | SK-MEL-28 melanoma 75% | SK-MEL-2 melanoma 110% | EKVX NSCLC 60.6% | SN12C renal 50.6% | UO-31 renal 74.9% | TK-10 renal 106% | ACHN renal 81.6% | CAKI-1 renal 78.6% | A498 renal 103% | CCRF-CEM leukemia 65.5% | MOLT-4 leukemia 58.8%
active: LOX IMVI melanoma -47.1%

Oc1ccc(-c2nnc(SCc3ccc(O)c4ncccc34)n2-c2ccccc2)cc1
active: U251 CNS 9.39% | SK-MEL-5 melanoma -44.6% | UACC-62 melanoma -4.05% | LOX IMVI melanoma 5.09% | EKVX NSCLC 7.56% | UO-31 renal -8.86% | ACHN renal 8.27% | CCRF-CEM leukemia 6.99%
inactive: HCT-15 colon 20.3% | HT29 colon 24.9% | SNB-19 CNS 14.7% | PC-3 prostate 32.3% | SK-MEL-28 melanoma 17% | SK-MEL-2 melanoma 38.1% | SN12C renal 18.7% | TK-10 renal 34.3% | CAKI-1 renal 16.1% | A498 renal 16% | MOLT-4 leukemia 12.5%

O=C1NC(=O)/C(=C/c2ccc(OCc3cc4ccccc4nc3Cl)cc2)S1
inactive: HCT-15 colon 88.3% | HT29 colon 117% | SNB-19 CNS 100% | U251 CNS 101% | PC-3 prostate 92% | SK-MEL-5 melanoma 84.4% | UACC-62 melanoma 83.7% | LOX IMVI melanoma 56.4% | SK-MEL-28 melanoma 104% | SK-MEL-2 melanoma 112% | EKVX NSCLC 99.3% | SN12C renal 95.9% | UO-31 renal 80.6% | TK-10 renal 110% | ACHN renal 92.8% | CAKI-1 renal 97.1% | A498 renal 100% | CCRF-CEM leukemia 88.9% | MOLT-4 leukemia 101%

O=C(Nc1cc(Cl)cc(Cl)c1)Nc1ccc2oc(=O)ccc2c1
active: HCT-15 colon 8.08% | U251 CNS 6.21% | PC-3 prostate 1.84% | UACC-62 melanoma 2.84% | SK-MEL-28 melanoma 9.09% | SN12C renal 4.07% | UO-31 renal 3.75% | ACHN renal 4.26% | CAKI-1 renal 7.57%
inactive: HT29 colon 16.2% | SNB-75 CNS 39.3% | LOX IMVI melanoma 14.8% | EKVX NSCLC 17% | TK-10 renal 18.6% | CCRF-CEM leukemia 24.9% | MOLT-4 leukemia 12.4%

CCCCOc1ccc(S(=O)(=O)N2CCN(c3nccc(N4CCOCC4)n3)CC2)cc1
inactive: HT29 colon 13.5% | SNB-19 CNS 71.4% | U251 CNS 27.2% | PC-3 prostate 41.3% | SK-MEL-5 melanoma 46.8% | SK-MEL-28 melanoma 21.1% | SK-MEL-2 melanoma 33.5% | EKVX NSCLC 46.3% | SN12C renal 28.7% | UO-31 renal 24.8% | TK-10 renal 44.3% | ACHN renal 15.1% | CAKI-1 renal 13.8% | CCRF-CEM leukemia 49.8% | MOLT-4 leukemia 24.2%
active: HCT-15 colon 7.04% | UACC-62 melanoma -7.93% | LOX IMVI melanoma -67.9% | A498 renal -1.44%
